Five compounds from PubChem BioAssay can be followed below.

Test [1] relates to PRMT1 (protein arginine N-methyltransferase 1). Description: small molecules binding arginine methyltransferase PRMT1 – biochemical, small-molecule microarray, 635 nm fluorescence, primary screen (AID 1088).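 Note: binding of Prmt1 protein to compounds spotted on small-molecule microarray slides.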 The conditions noted are these: higher = more signal.
Test [2] can be described thus: growth effects on S. cerevisiae YJM789 – YJM789 clinical isolate, OD600, 24 h, basal, primary screen (AID 1089).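 Note: growth of clinical yeast isolate S. cerevisiae YJM 789 seeded 1000 cells per well; test concentration not given here.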 The settings on record: higher = more signal, called active from +8 up or from −8 down.
A short description of test [3]: S. pombe growth modifiers, basal conditions – strain 972, OD600, 24 h, no modulator, primary screen (AID 1090).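 Note: basal condition with compound alone and no growth modifier present; test concentration not given here.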 The conditions noted are these: S. pombe 972 growth, higher = more signal, called active from +8 up or from −8 down.
Test [4] can be described thus: budding yeast growth modifiers under rapamycin – strain BY4716, OD600, 96 h, primary screen (AID 1091). Note: test concentration not given here. The conditions noted are these: S. cerevisiae BY4716 + rapamycin, higher = more signal, called active from +8 up or from −8 down.
Test [5] addresses Torsin-1A-interacting protein 2 (Homo sapiens) (UniProt Q8NFQ8). Description: small molecules binding lysate-expressed LULL1 – cell lysate, human LULL1 lysate, 635/667 nm fluorescence, primary screen (AID 1092).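 Note: probe is lysate of COS7 cells overexpressing human LULL1; score merges per-feature 667 nm fluorescence with signal-to-noise.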 The settings on record: small-molecule microarray, hLULL1 lysate binding, 635 nm fluorescence; higher = more signal.
Test [6] can be described thus: optical density change of DRC41 E. coli – strain DRC41, OD650, 24 h, E. coli filamentation project, primary screen (AID 1093).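 Note: MC1000 strain lacking acrAB efflux and sulA so SOS filamentation is blocked; test concentration not given here.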 The conditions noted are these: E. coli DRC41 growth, higher = more signal, called active from +8 up or from −8 down.
Test [7] is described as follows: probe aLefty2 binding to arrayed compounds – biochemical, biotinylated probe, 635/667 nm fluorescence, primary screen (AID 1094).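 Note: score merges spot fluorescence near 667 nm with spot signal-to-noise ratio.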 The conditions noted are these: small-molecule microarray, higher = more signal.
Test [8] deals with Noggin (protein binding on small-molecule microarray). Description: small molecules binding Noggin protein – biochemical, 635/667 nm fluorescence, primary screen (AID 1095).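 Note: score merges 667 nm feature fluorescence with signal to noise over triplicate slides.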 The conditions noted are these: 635 nm fluorescence, higher = more signal.
Test [9] has as its target Neurogenic locus notch homolog protein 3 (Homo sapiens) (UniProt Q9UM47). Description: small molecules binding NOTCH3 protein – biochemical, 635/667 nm fluorescence, primary screen (AID 1096). The settings on record: small-molecule microarray, 635 nm fluorescence, higher = more signal.
A short description of test [10]: probe aEGFR binding to arrayed compounds – biochemical, biotinylated probe, 635/667 nm fluorescence, primary screen (AID 1097).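 Note: probe is a biotinylated anti-EGFR antibody binding compounds printed on slides; score combines fluorescence near 667 nm and signal to noise of each spot.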 The settings on record: small-molecule microarray, higher = more signal.
Test [11] has as its system Plasmodium falciparum Sir2 (PF13_0152, Sir2A). Nature of the test: Plasmodium falciparum Sir2A binding compounds – biochemical, small-molecule microarray, 635 nm fluorescence, primary screen (AID 1098).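 Note: score merges spot fluorescence intensity with its signal-to-noise ratio.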 The conditions noted are these: fluorescence 635 nm, higher = more signal.
Test [12] can be described thus: probe aDKK1 binding to arrayed compounds – biochemical, biotinylated probe, 635/667 nm fluorescence, primary screen (AID 1099).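 Note: score merges 667nm spot fluorescence with signal to noise across triplicate slides; reference of the scale not given here.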 The conditions noted are these: small-molecule microarray, higher = more signal.
Test [13] is described as follows: probe aCHRDL2 binding to arrayed compounds – biochemical, biotinylated probe, 635/667 nm fluorescence, primary screen (AID 1100). The conditions noted are these: small-molecule microarray, higher = more signal.
Test [14] is described as follows: change in splice reporter luminescence, either direction, cell-based, HEK293, spliceosome inhibition project, primary screen (AID 1101).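 Note: HEK293 cells carrying a splicing-competent luciferase reporter gene; test concentration not given here.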 The settings on record: HEK293 splicing luciferase reporter, 24 h, higher = more signal, called active from +8 up or from −8 down. Background: In a reporter assay the amount or activity of a reporter protein is the signal.
Test [15] deals with Fibroblast growth factor 10 (Homo sapiens) (UniProt O15520). Description: compounds binding fibroblast growth factor 10 – biochemical, small-molecule microarray, 635 nm fluorescence, primary screen (AID 1102). The settings on record: FGF10 binding, fluorescence 635 nm, higher = more signal.
Chain of Fibroblast growth factor 10 (Homo sapiens) (O15520 whole entry, looked up): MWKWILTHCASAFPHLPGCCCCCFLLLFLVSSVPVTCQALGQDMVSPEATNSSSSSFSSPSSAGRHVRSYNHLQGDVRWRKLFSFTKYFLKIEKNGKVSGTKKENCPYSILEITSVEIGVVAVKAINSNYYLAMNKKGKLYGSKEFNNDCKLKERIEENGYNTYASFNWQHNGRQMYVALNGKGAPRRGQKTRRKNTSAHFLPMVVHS
The subject of test [16] is glycogen synthase kinase-3 (GSK3A per assay name; protocol says GSK3B). Description: compounds binding glycogen synthase kinase-3 – biochemical, small-molecule microarray, 635 nm fluorescence, GSK3A, primary screen (AID 1103). Note: the record names both GSK3A and GSK3B. The settings on record: fluorescence 635 nm, higher = more signal.
Test [17] has as its target Epidermal growth factor receptor (Homo sapiens) (UniProt P00533). Nature of the test: compounds binding epidermal growth factor receptor – biochemical, small-molecule microarray, 635 nm fluorescence, primary screen (AID 1104).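 Note: score merges 667 nm emission intensity with spot signal to noise over triplicate slides.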 The conditions noted are these: EGFR binding, higher = more signal.
Test [18] addresses Follistatin-related protein 3 (Homo sapiens) (UniProt O95633). Description: compounds binding follistatin-related protein 3 – biochemical, small-molecule microarray, 635 nm fluorescence, primary screen (AID 1105).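 Note: score merges emission near 667 nm and signal to noise per printed spot across three slides.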 The settings on record: FSTL3 binding, higher = more signal.
Test [19] has as its target Dickkopf-related protein 1 (Homo sapiens) (UniProt O94907). Description: small molecules binding DKK1 protein – biochemical, small-molecule microarray, 635 nm fluorescence scan, primary screen (AID 1106).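 Note: score merges emission near 667 nm with signal to noise over three replicate slides.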 The settings on record: higher = more signal.
The subject of test [20] is Inhibin beta A chain (activin A). Description: small molecules binding activin A – biochemical, small-molecule microarray, 635 nm fluorescence scan, primary screen (AID 1107).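 Note: mouse activin A protein probed at 4.33 µg/mL on printed slides; score merges bound-protein fluorescence near 667 nm with spot signal-to-noise.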 The settings on record: INHBA, higher = more signal.

Active and inactive are the calls of the source.

Chain of Neurogenic locus notch homolog protein 3 (Homo sapiens) (Q9UM47 whole entry, looked up): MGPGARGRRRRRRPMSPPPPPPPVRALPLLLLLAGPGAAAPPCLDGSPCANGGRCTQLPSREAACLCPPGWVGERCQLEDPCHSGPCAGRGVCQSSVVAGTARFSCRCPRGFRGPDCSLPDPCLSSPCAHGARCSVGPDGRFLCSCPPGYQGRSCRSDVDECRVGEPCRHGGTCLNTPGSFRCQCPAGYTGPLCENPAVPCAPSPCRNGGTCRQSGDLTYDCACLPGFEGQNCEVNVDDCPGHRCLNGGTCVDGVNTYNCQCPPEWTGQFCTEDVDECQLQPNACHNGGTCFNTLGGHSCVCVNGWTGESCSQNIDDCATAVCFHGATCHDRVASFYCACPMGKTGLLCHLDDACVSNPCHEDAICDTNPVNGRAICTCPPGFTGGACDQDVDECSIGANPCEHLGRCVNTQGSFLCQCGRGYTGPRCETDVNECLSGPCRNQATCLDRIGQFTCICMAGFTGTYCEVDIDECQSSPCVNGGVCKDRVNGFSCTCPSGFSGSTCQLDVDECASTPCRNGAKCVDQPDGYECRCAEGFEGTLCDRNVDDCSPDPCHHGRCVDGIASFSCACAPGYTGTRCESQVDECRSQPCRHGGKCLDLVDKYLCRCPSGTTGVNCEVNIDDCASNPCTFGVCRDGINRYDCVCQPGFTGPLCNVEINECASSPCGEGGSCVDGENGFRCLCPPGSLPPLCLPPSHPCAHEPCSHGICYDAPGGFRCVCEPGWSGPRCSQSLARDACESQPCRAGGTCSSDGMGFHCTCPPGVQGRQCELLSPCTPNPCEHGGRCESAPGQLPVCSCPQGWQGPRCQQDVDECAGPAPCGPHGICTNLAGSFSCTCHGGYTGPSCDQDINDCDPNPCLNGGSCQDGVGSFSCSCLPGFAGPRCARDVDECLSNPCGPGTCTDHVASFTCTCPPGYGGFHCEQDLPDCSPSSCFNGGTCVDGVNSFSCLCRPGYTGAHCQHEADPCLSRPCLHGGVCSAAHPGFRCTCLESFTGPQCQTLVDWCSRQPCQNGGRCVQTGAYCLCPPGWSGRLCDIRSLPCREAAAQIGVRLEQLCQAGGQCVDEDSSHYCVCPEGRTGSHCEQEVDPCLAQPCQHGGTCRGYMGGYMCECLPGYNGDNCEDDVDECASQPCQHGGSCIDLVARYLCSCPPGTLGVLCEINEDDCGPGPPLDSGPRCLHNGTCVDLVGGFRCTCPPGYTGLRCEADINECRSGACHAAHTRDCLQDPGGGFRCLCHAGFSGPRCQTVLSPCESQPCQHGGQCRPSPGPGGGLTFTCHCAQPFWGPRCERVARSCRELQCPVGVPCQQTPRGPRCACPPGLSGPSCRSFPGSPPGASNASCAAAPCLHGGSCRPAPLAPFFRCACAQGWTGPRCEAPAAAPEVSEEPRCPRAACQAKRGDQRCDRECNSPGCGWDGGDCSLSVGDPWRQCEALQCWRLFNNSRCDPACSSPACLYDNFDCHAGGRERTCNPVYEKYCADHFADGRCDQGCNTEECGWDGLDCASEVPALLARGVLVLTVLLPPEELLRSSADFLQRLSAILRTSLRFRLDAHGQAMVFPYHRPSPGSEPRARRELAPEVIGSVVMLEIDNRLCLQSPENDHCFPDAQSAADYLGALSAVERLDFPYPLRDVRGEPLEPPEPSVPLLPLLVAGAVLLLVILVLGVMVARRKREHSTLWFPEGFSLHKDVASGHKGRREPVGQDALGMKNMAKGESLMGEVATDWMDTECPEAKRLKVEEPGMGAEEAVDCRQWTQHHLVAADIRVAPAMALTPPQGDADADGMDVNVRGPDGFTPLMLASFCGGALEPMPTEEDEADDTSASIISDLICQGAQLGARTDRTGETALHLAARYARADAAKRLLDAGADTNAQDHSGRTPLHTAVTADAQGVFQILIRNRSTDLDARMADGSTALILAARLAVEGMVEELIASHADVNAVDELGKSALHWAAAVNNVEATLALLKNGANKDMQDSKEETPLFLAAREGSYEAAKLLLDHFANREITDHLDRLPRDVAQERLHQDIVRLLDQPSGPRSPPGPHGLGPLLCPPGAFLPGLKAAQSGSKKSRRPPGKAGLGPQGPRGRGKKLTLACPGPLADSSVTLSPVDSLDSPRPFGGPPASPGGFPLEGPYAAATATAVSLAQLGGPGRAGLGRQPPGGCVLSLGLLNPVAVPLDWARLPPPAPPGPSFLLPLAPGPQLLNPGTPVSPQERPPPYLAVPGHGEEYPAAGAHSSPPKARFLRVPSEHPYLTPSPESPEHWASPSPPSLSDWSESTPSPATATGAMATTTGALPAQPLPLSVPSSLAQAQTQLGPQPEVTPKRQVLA
Chain of Epidermal growth factor receptor (Homo sapiens) (P00533 whole entry, looked up): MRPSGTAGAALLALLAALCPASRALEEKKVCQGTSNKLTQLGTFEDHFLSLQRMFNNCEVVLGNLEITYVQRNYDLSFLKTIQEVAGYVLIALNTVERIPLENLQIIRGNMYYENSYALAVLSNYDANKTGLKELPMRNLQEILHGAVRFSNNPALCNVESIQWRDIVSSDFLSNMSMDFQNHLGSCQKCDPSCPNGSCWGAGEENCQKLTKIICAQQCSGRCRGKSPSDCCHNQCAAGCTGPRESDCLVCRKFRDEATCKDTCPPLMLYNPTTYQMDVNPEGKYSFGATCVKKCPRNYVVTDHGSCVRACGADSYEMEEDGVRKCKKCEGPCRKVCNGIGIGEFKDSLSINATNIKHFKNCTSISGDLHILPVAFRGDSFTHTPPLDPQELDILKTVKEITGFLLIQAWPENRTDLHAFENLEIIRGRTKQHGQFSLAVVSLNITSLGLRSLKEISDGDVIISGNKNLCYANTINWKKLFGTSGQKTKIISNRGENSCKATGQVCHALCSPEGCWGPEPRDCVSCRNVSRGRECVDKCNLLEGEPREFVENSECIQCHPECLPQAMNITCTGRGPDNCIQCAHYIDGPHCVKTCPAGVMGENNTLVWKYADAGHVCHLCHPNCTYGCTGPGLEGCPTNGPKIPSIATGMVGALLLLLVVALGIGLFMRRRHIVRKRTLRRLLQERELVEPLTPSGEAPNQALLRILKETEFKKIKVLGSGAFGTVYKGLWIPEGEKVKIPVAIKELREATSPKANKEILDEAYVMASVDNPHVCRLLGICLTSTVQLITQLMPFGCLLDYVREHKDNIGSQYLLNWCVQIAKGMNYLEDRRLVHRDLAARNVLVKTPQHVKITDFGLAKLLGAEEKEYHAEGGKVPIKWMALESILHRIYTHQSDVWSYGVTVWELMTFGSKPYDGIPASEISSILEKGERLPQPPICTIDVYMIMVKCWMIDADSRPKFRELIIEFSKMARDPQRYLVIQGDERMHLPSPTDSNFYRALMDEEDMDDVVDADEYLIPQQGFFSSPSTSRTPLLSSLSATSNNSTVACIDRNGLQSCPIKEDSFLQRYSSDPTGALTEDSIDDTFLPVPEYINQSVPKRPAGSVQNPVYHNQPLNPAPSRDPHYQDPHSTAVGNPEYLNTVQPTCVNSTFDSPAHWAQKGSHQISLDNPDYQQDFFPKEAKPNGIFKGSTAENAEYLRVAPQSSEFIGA
Chain of Follistatin-related protein 3 (Homo sapiens) (O95633 whole entry, looked up): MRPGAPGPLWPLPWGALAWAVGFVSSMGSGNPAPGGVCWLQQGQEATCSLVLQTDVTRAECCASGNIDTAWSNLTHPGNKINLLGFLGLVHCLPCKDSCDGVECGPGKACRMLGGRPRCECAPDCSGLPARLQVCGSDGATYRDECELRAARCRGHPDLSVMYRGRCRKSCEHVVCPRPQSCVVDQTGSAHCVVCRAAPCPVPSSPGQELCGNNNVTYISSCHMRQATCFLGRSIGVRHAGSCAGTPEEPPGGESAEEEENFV
Chain of Torsin-1A-interacting protein 2 (Homo sapiens) (Q8NFQ8 whole entry, looked up): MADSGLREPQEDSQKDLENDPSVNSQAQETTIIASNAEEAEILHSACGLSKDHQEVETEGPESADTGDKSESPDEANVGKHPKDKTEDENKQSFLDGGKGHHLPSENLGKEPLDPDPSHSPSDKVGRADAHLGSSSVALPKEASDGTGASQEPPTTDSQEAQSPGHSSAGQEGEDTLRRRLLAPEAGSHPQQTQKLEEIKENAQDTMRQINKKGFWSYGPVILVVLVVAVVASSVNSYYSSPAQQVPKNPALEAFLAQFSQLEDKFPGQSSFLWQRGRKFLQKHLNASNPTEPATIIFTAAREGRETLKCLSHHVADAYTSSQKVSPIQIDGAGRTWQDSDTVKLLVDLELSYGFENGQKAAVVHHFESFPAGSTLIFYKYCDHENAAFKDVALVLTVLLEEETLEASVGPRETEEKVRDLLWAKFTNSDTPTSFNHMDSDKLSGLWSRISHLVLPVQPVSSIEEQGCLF
Chain of Dickkopf-related protein 1 (Homo sapiens) (O94907 whole entry, looked up): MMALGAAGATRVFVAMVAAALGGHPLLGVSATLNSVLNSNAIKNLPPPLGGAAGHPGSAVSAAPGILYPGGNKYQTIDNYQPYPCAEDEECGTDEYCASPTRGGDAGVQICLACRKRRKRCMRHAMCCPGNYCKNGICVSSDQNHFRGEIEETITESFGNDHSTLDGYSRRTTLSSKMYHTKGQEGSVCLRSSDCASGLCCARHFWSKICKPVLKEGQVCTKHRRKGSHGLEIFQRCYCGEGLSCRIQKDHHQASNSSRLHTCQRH

Consider `C=CCNC(=O)[C@H]1[C@@H]2C(=O)O[C@@H](c3ccccc3)[C@@H](c3ccccc3)N2[C@@H](c2ccccc2OCCO)[C@]12C(=O)N(C(=O)OCCOC)c1ccc(C#CCC(C(=O)OC)C(=O)OC)cc12`, for which the composite z-score in test [1] worked out at 1.55; in test [5], 2.97; in [7], 0.0757; in test [8] it was 1.15; in [9], 1.03; in test [10], 0.0343. The composite z-score is 1.1 in test [11]; 0.572 in test [12]; 0.155 in test [13]; 0.541 in test [15]; 1.29 in test [16]; 0.328 in [17]. The composite z-score in test [18] is 0.919; in test [19] it was 0.271; in test [20] it was 0.641. Moreover, the z-score was 0.759 (inactive) in [2]; -1.68 (inactive) in [3]; 5.51 (inactive) in [4]; 3.27 (inactive) in test [6]; -1.69 (inactive) in test [14].

In the case of `CO[C@@H]1COC(=O)[C@@H]2CCCN2C(=O)CC=C[C@@H](C)[C@H](OC)COC(=O)[C@@H]2CCCN2C(=O)CC=C[C@H]1C`, the composite z-score in [1] was 1.11; in [5] it was -0.522; in test [7], -0.166; in test [8], 1.14; in test [9] it was -0.325; in test [10] it was -0.0332. For the same compound, the composite z-score was 1.29 in [11]; -0.875 in test [12]; -1.33 in test [13]; 0.546 in [15]; 0.171 in [16]; 0.992 in test [17]. Further, the results for the composite z-score in test [18], in [19] and in [20] were 1.19, 1.27 and 1.43, respectively. The z-score was -0.0171 (inactive) in test [2]; -1.05 (inactive) in test [3]; -0.258 (inactive) in test [4]; 1.1 (inactive) in [6]; -0.481 (inactive) in test [14].

In the case of `C=CC[C@]1(C(=O)O)N=C(c2ccc(OCCCO)cc2)O[C@H]1c1ccccc1N=[N+]=[N-]`, the composite z-score is -0.417 in test [1]; 2.62 in [5]; 0.0313 in [7]; -0.491 in test [8]; -0.33 in [9]; -0.0059 in test [10]. For the same compound, the composite z-score in test [11] is 1.75; in test [12], 0.623; in [13] it was 1.05; in test [15] it was -0.103; in test [16], -0.335; in [17], -0.18. The composite z-score in test [18] is -0.214; in [19], -0.651; in [20], 1.43. Moreover, the z-score in [2] was 0.942 (inactive); in test [3] it was -0.155 (inactive); in test [4], -0.336 (inactive); in test [6], 1.32 (inactive); in test [14], -0.627 (inactive).

In the case of `CO[C@H]1O[C@H](CO)[C@@H](OC(=O)Nc2ccc(Oc3ccccc3)cc2)[C@H](OC(=O)Nc2ccccc2-c2ccccc2)[C@H]1OC(=O)Nc1ccccc1-c1ccccc1`, the composite z-score worked out at 1.54 in test [1]; 3.28 in test [5]; 0.218 in [7]; 1.23 in test [8]; 1.06 in [9]; 0.242 in test [10]. The composite z-score was 1.35 in test [11]; 0.542 in [12]; 0.748 in test [13]; 1.14 in test [15]; 1.34 in test [16]; 0.528 in test [17]. Besides, the composite z-score was determined as 1.36 in [18], 0.538 in test [19] and 0.187 in test [20]. For the same compound, the z-score is 3.07 (inactive) in test [2]; 1.84 (inactive) in [3]; 0.792 (inactive) in test [4]; 2.45 (inactive) in test [6]; 2.76 (inactive) in test [14].

`COC(=O)c1ccc(C#CC(NP(=O)(c2ccccc2)c2ccccc2)c2ccccc2)cc1` (stereo not given): the composite z-score in [1] is -0.362; in test [5], 3.14; in test [7] it was 0.594; in test [8], -0.0434; in test [9] it was 1.05; in [10] it was 0.093. Also, the composite z-score in test [11] was -0.179; in test [12], 1.2; in test [13], 1.38; in test [15] it was 0.847; in [16], -0.245; in test [17] it was 1.77. Besides, the composite z-score in test [18] was 1.7; in [19], 0.567; in [20], 1.76. The z-score was -0.664 (inactive) in test [2]; -11.5 (active) in test [3]; 1.25 (inactive) in test [4]; 0.0037 (inactive) in [6]; 5.42 (inactive) in test [14].
